From PubChem BioAssay AID1508624 (National Center for Advancing Translational Sciences (NCATS), 2021)
Among all 48,000 compounds or so, about 120 (0.25%) were called active. A call without a number means that no potency is given here. Inconclusive results (about 4%) are left out. Calls come from the whole dose curve; as a rule, active = well fitted activation curve with a large enough effect; inconclusive = small, poorly fitted or top-dose-only effect, or another doubt; inactive = no such curve, though single readings can be large or run the other way. For the sample, actives were picked, then their nearest neighbours and some compounds at random.

Test: Primary qHTS for Identification of Small Molecule Activators of Huntingtin-Antisense Promoter Activity; note: nearly all actives have a fitted effect of over 55% in size
Conditions: HEK293 HTT-AS promoter firefly luciferase reporter, 24 h; series mostly up to 57.5 µM
Source text: Assay Provider: Russell L. Margolis M.D.
Department Neurology, Johns Hopkins University School of Medicine, Baltimore, MD
Huntington's Disease (HD) is a neurodegenerative disorder caused by a CAG repeat expansion in exon 1 of huntingtin (HTT). While there are currently no disease-modifying treatments for HD, recent efforts have focused on development of nucleotide-based therapeutics to lower HTT expression. As an alternative to siRNA or oligonucleotide methods, we hypothesized that suppression of HTT expression might be accomplished by small molecules that either (1) directly decrease HTT expression by suppressing HTT promoter activity or (2) indirectly decrease HTT expression by increasing the promoter activity of HTT-AS, the gene antisense to HTT that appears to inhibit expression of HTT.
We developed and employed a high throughput screen for modifiers of HTT and HTT-AS promoter activity using luminescent reporter HEK293 cells; of the 52,041 compounds tested, we identified 898 replicable hits. We used a rigorous stepwise approach to assess compound toxicity and the capacity of the compounds to specifically lower huntingtin protein in 5 different cell lines, including HEK293 cells, HD lymphoblastoid cells, mouse primary neurons, HD iPSCs differentiated into cortical-like neurons, and HD hESCs. We found no compounds which were able to lower huntingtin without lowering cell viability in all assays, though the potential efficacy of a few compounds at non-toxic doses could not be excluded.
SEQUENCE No. (1, 2, 3, etc.); […] (e.g., Cells, Incubation, Reagent, etc.); VALUE and DESCRIPTION.
1; Reagent; 4 uL; 2,500 Hek293 luciferase reporter cells per wells
3; Compound; 23 nL; Control inhibitor / compound library
5; Reagent; 2.5 uL; Firefly Luc reagent; Dual-Glo Luciferase Reporter Assay System (Promega)
6; Time; 10 min; room temperature incubation
7; Detection; Luminescence; FLuc
NOTES (numbers refer to sequence above)
1; High-throughput screening, measuring luminescence from a Hek293 luciferase reporter, was performed in 1,536 well white-walled tissue-culture treated plates. 2,500 cells were plated in 4 µL of Opti-MEM per well using a Multidrop Combi Reagent Dispenser (ThermoFisher).
2; Assay plates were cultured for 24 hours.
3; Control inhibitor (PTC124; final concentration of 50 uM) and compound library (at final concentrations of 460 nM - 57.5 uM) were added to the assay plate using the Kalypsis Pintool Robotic System equipped with 1536 pinheads.
4; Cells were then incubated for 24 hours at 37 degrees C prior to luminescence measurements.
5; In all cases, luminescence was measured using the Dual-Glo Luciferase Reporter Assay System (Promega) following the manufacturer's instructions.
6; Room temperature incubation.
7; Luminescence signal was obtained using the PerkinElmer ViewLux plate reader. Results were normalized to vehicle control (0% activity) and zero RLU (-100% activity).
Potency is the fitted concentration of half-maximal effect.

Structure (SMILES)	activity change, positive = activation	Potency
CSc1ccc(NC(=O)Cn2nnnc2-c2ccccc2F)cc1	inactive	
CCSc1nnc2c(n1)OC(c1ccc(OCC(=O)O)cc1)Nc1ccccc1-2 (centres undefined)	inactive	
O=C(CSc1nc2c(c(=O)[nH]1)CN(Cc1ccc3c(c1)OCO3)CC2)Nc1cc(F)ccc1F	inactive	
Cc1ccc(CN2C(=O)SC(Nc3ccccc3)C2=O)cc1 (centres undefined)	inactive	
CCOC(=O)c1oc2ccc(S(=O)(=O)n3nc(-c4ccccc4OC)cc3N)cc2c1C	inactive	
CCOc1ccc(CCNC(=O)c2csc3c2CCCCC3)cc1	inactive	
CC(C)(C)c1ccc(C(=O)NCC(c2ccc(Cl)cc2)N2CCOCC2)cc1 (centres undefined)	inactive	
O=C(Nc1ccc(C(=O)OCc2cc(=O)n3nc(C4CC4)sc3n2)cc1)c1ccc(F)cc1	inactive	
Cc1cc(C)cc(NC(=O)Cn2c(=O)c3ccccc3n3nncc23)c1	inactive	
CCOc1ccc(NC(=O)CC2C(=O)N(c3cccc(OC)c3)C(=O)N2C2CCCCC2)cc1 (centres undefined)	inactive	
CC(C)CNc1ncnc2c1nnn2C	inactive	
O=C(NCc1ccc(Cl)cc1)c1ccc2c(c1)nnn2C1CCCC1	inactive	
COc1ccc(-c2nnc(SCC(=O)Nc3ccccc3C)o2)cc1OC	inactive	
Fc1ccc(CN2CCc3nc(Nc4ccccc4)ncc3C2)cc1F	inactive	
CC(=O)c1ccc(NC(=O)c2nc(-c3ccc(C)cc3)n3c2CCCCC3)cc1	inactive	
COc1ccccc1N1CCN(C2C(=O)c3ccccc3N2C(C)=O)CC1 (centres undefined)	inactive	
CCOc1ccc(Nc2oc(/C=C/c3ccc(F)cc3)nc2C#N)cc1	inactive	
CCOc1ccc(NC(=O)c2c(NC(=O)Cc3ccccc3)sc3c2CCCCC3)cc1	inactive	
CCC(=O)N1CCc2cc(S(=O)(=O)NC(C(=O)NCCc3ccc(C)cc3)C(C)C)ccc21 (centres undefined)	inactive	
Cc1cccn2c(=O)c3cc(C(=O)NC(C)c4ccccc4)c(=N)n(CCCO)c3nc12 (centres undefined)	inactive	
COc1cc(-c2nnn(CC(=O)NCc3ccccc3)n2)cc(OC)c1OC	inactive	
Cc1nc(SCC(=O)Nc2ccc(C(=O)O)cc2)n[nH]1	inactive	
CC1CCCCN1S(=O)(=O)c1ccc(F)c(C(=O)Nc2ccccc2C(F)(F)F)c1 (centres undefined)	inactive	
CCn1c(C)c(C)c2cc(C(=O)N3CCN(c4cccc(C)c4C)CC3)ccc21	inactive	
CCOC(=O)c1ccc(NC(=O)CC2C(=O)N(c3ccccc3)C(=O)N2Cc2cccs2)cc1 (centres undefined)	inactive	
CCOC(=O)C1CCCN(S(=O)(=O)c2cc(-c3cc(C)no3)ccc2OC)C1 (centres undefined)	inactive	
CCCC(=O)Nc1ccc(NC(=O)c2sc3ccccc3c2Cl)cc1	inactive	

Structure (SMILES)	activity change, positive = activation	Potency
COc1cccc(C(=O)Nc2ccc3oc(-c4ccc5ccccc5c4)nc3c2)c1	inactive	
COCCNC(=O)c1ccc2c(c1)N=C(C)c1cc(C)ccc1S2	inactive	
COc1cc2[nH]c(=O)n(Cc3ccc(C(=O)NCc4ccc(C)cc4)cc3)c(=O)c2cc1OC	inactive	
COc1ccc(C)cc1-n1c(-c2ccc(C)cc2)cc2c1CC(C)(C)CC2=O	inactive	
O=C(CSc1nccn1-c1ccc(F)cc1)Nc1cccc2ccccc12	inactive	
CCn1c(CN2CCC(C)CC2)nc2cc(NC(=O)c3ccccc3[N+](=O)[O-])ccc21	inactive	
O=C(CC(c1cccs1)N1Cc2ccccc2C1=O)Nc1ccc(F)cc1F (centres undefined)	inactive	
NCC[C@H](O)C(=O)N[C@@H]1C[C@H](N)[C@@H](O[C@H]2O[C@H](CN)[C@@H](O)[C@H](O)[C@@H]2O)[C@H](O)[C@@H]1O[C@H]1O[C@H](CO)[C@@H](O)[C@H](N)[C@@H]1O	-2.89% [at 0.74 µM, percent change from vehicle, -100% = no light] (inactive)	
O=C(CN1CCSc2ccccc21)N1CCN(c2ccccc2)CC1	inactive	
CCCN(C(=O)Cn1cc(S(=O)(=O)N2CCN(c3ccccc3F)CC2)c2ccccc2c1=O)c1cccc(C)c1	inactive	
COc1ccc(-c2nc(CN3CCC(C(=O)NCc4ccccc4)CC3)c(C)o2)cc1OC	inactive	
CCn1cc(C(=O)N2CCN(c3cc(Cl)ccc3C)CC2)c(=O)c2cc(S(=O)(=O)N3CCCC3)ccc21	10.5% [at 11.5 µM, percent change from vehicle, -100% = no light] (inactive)	
COc1cc(C(=O)Nc2ccc(OCc3cc(=O)n4ccc(C)cc4n3)cc2)cc(OC)c1OC	inactive	
CCCN1CN=C(NS(=O)(=O)c2ccc(NC(C)=O)cc2)NC1	inactive	
Cc1ccc(C)c(N2CCN(c3ccc4cc(S(=O)(=O)N5CCC(C)CC5)ccc4n3)CC2)c1	inactive	
Cc1ccc2nc(CNC(=O)c3ccccc3)[nH]c2c1		4.47 µM (active)
Cc1cc(Br)ccc1NC(=O)Cn1cnc2sc(C)c(S(=O)(=O)N3CCN(C)CC3)c2c1=O	inactive	
CCCN(CCC)C(=O)C(Cc1ccccc1)NS(=O)(=O)c1ccc2c(c1)c(=O)n(C)c(=O)n2C (centres undefined)	inactive	
Cc1cccc(S(=O)(=O)c2cn(Cc3ccccc3)c3cc(N4CCOCC4)c(F)cc3c2=O)c1	inactive	
CCOC(=O)c1cccc(NS(=O)(=O)c2cn(C)c(C)n2)c1	inactive	
Cc1cccc(N2CCN(C(=O)CCn3c(=O)c4cccn4c4cccnc43)CC2C)c1 (centres undefined)	inactive	
Cc1ccc(N2CC(NC(=O)Cc3cccs3)CC2=O)cc1 (centres undefined)	inactive	
Cc1ccc(OC(=O)CSc2nnc(-c3cccs3)o2)cc1	inactive	
CC(=O)c1ccc(S(=O)(=O)N2CCC(Oc3ccc(-n4cnnn4)cc3)CC2)cc1	inactive	
COc1ccc2c(c1)c(N1CCCC1=O)c(C(=O)Nc1ccccc1C(F)(F)F)n2C	inactive	
COc1ccc(Cl)cc1NC(=O)Cn1c(=O)c2ccccc2n2nncc12	inactive	
COc1cc(OC)cc(C(=O)Nc2ccc3nc(Nc4cccc(C(F)(F)F)c4)cc(C)c3c2)c1	inactive	
